From PubChem BioAssay
A selection: hits, their analogues and other compounds. The true share with any hit is near 1.2%.
BioA inh: M. tuberculosis BioA enzyme inhibitors, primary screen, biochemical, plate reader, single point, HTS; AID 602481, 2012; purified M. tuberculosis BioA enzyme; inhibition, % at 9.99 µM; 7,8-diaminopelargonic acid synthase BioA (Mycobacterium tuberculosis); hit rate 0.096% among 360,000; in the data active means inhibition above about 40%
Yp Topo-I inh: Yersinia pestis topoisomerase I inhibitors, primary screen, biochemical, cleavage product accumulation, plate reader, single point | AID 504884, 2011 | Y. pestis Topo-I cleavage product accumulation | hit rate 0.064% among 360,000 | activity, % at 10 µM; in the data active means activity above about 50%, passing the limit was not always enough
PfHsp40 yeast: rescue of yeast from PfHsp40 toxicity, primary screen, S. cerevisiae, ATP luminescence | AID 504582, 2011 | growth rescue, % at 12.5 µM | hit rate 0.68% among 340,000 | S. cerevisiae expressing PfHsp40, growth rescue; in the data active means growth rescue above about 28%, passing the limit was not always enough;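 further: yeast W303a lacking pdr1 and pdr3 grown in galactose medium; growth measured after three days at 30 °C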
BH1578 lux ind: inducers of Vibrio cholerae quorum light production without autoinducers, primary screen, BH1578 luxS cqsA deficient, single point. V. cholerae BH1578 lux reporter, luminescence, 6 h. activation, % at 18.7 µM. hit rate 0.16% among 350,000; in the data active means activation mostly above about 9.7%, no sharp cut-off
DUSP3 inh: VHR1 phosphatase inhibitors, primary screen, biochemical, absorbance, uHTS; recombinant VHR phosphatase, pNPP absorbance; inhibition, % at 13.3 µM; hit rate 0.52% among 290,000; AID 1654, 2009; in the data active means inhibition above about 50%
Target sequence (P51452 whole entry, looked up): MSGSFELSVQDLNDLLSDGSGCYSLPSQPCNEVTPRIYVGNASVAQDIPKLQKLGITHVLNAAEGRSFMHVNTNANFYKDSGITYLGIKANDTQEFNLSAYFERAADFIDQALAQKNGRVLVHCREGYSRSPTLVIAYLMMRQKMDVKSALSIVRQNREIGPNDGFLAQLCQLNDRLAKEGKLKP
TcdB inh: TcdB glycohydrolase inhibitors, primary screen, biochemical, single point, plate reader. Toxin B (Clostridioides difficile), P18177. TcdB glycohydrolase enzymatic assay. AID 652162, 2013. hit rate 0.24% among 350,000. inhibition, % at 9.99 µM; in the data active means inhibition above about 10%
* hit, by the source's call; i = inactive; x = no result given.

SMILES	BioA inh	Yp Topo-I inh	PfHsp40 yeast	BH1578 lux ind	DUSP3 inh	TcdB inh
O=C(C1CCCN1S(=O)(=O)c1cccc2cccnc12)N1CCc2ccccc21 (stereo not drawn)	-0.1	13.0	-2.1	-0.2	14.8	-0.4
O=C(O)CCC(=O)c1ccc2sc3ccccc3c2c1	x	11.1	121.6*	-1.0	x	-1.6
CO[C@H]1CN(C)C(=O)c2cc(NC(=O)NC(C)C)ccc2OC[C@H](C)N(C(=O)CN(C)C)C[C@@H]1C	-0.3	x	x	x	x	x
NNC(=O)c1sc(-c2ccc(Cl)cc2)cc1N	-1.8	1.6	-1.0	i	51.3*	0.2
COC(=O)[C@@H]1C[C@]2(OC(=O)c3ccccc3)C=CC(=O)C[C@@H]2N1C(=O)OCc1ccccc1	-2.0	25.1	0.1	i	8.6	3.5
C[C@@H]1CN([C@H](C)CO)C(=O)c2cccc(NS(=O)(=O)c3ccc(Cl)cc3)c2O[C@@H]1CN(C)S(=O)(=O)c1ccc(F)cc1	1.1	x	x	x	x	x
CCc1ccc(-n2cc(-c3ccc([N+](=O)[O-])cc3)[nH]c2=S)cc1	x	-4.0	-2.3	-0.3	14.7	0.0
Cc1cccc(NC(=O)c2ccc(N3CCCCC3)c([N+](=O)[O-])c2)n1	x	1.3	18.8	-0.9	15.4	x
CCn1nnnc1NCc1ccc(Cl)cc1	1.6	1.7	-0.8	6.7	11.4	-0.3
O=S(=O)(c1cccc(C(F)(F)F)c1)N1CCC(O)(c2cccnc2)CC1	5.3	5.9	-1.0	-0.2	17.9	x
C[C@H]1CN([C@@H](C)CO)C(=O)c2cccc(NC(=O)c3cnccn3)c2O[C@@H]1CN(C)Cc1ccc(C(F)(F)F)cc1	0.9	x	x	x	x	-0.2
Oc1cc(Cl)ccc1Oc1ccc(Cl)cc1Cl	1.7	9.1	263.0*	-0.7	x	-0.6
CN1/C(=C/C=C/c2n(C)c3cc([N+](=O)[O-])c([N+](=O)[O-])cc3[n+]2C)C(C)(C)c2ccccc21	11.7	-17.5	x	0.8	x	12.5*
CC1CCCCN1CCNC(=O)CN1C(=O)CSc2ccc(S(=O)(=O)N3CCCCC3)cc21 (stereo not drawn)	-1.3	2.8	1.1	-0.2	14.0	1.3
COc1cc(C(=O)Nc2scc(-c3ccc(C)cc3)c2C(=O)O)cc(OC)c1OC	1.1	6.1	0.1	-0.1	4.1	8.8
CCC(C)(C)c1ccc(OCCCC[n+]2cccc(C)c2C)c(C(C)(C)CC)c1	9.2	-0.5	44.9*	i	21.0	9.8
CCc1ccc(CCC(=O)Nc2ncc(Cc3ccccc3Cl)s2)o1	-1.6	9.6	4.4	i	59.9*	0.7
CNC[C@@H]1Oc2c(NS(=O)(=O)c3cccs3)cccc2C(=O)N([C@H](C)CO)C[C@H]1C	0.0	x	x	x	x	-1.4
O=C(CSc1nnc(COc2ccc(Cl)cc2)o1)N1c2ccccc2CCc2ccccc21	x	61.2*	0.1	i	22.4	x
CCN1CCN(C(c2cccs2)C(C)NC(=O)c2cccc(OC)c2)CC1 (stereo not drawn)	1.6	1.8	1.2	-1.3	9.4	-5.4
C(=C\c1nccc2c1[nH]c1ccccc12)/c1ccccc1	x	-23.1	1.4	-0.5	8.6	1.2
CCOc1ccc(CN2CCNC(=O)C2CC(=O)NCc2ccccn2)cc1 (stereo not drawn)	x	2.6	-0.7	-3.3	53.6*	0.9
O=C(c1ccc2c(c1)N(Cc1ccccc1)C(=O)c1ccccc1S2)N1CCCC1	2.1	18.2	0.1	-0.3	19.7	34.3*
Cc1ccc(C(=O)OCC(=O)NCc2ccccc2)s1	-0.6	5.1	x	-0.4	x	0.3
COC(=O)C1=C(c2ccc(S(C)(=O)=O)cc2)C[C@@H]2CC[C@H]1N2C(=O)N1CCCCC1	1.3	7.8	78.0*	-0.8	x	3.4
SMILES	BioA inh	Yp Topo-I inh	PfHsp40 yeast	BH1578 lux ind	DUSP3 inh	TcdB inh
COCCNC(=O)c1cc2c(c(-c3cccc(C#CCN(C)C)c3)n1)[C@H](CCO)N(S(=O)C(C)(C)C)C2 (stereo partly drawn)	-1.9	x	x	x	x	10.1*
O=C(NCCCO)c1cc2c([nH]c3ccccc32)c(-c2ccccc2)n1	2.8	0.5	1.5	i	9.5	-8.0
O=C1CN(C(=O)CSc2nc3cc(Cl)ccc3c(=O)n2Cc2ccccc2)c2ccccc2N1	x	70.8*	2.8	0.1	16.5	1.3
COc1ccc(C(C(=O)NCC2CCCO2)N(C(=O)CNC(=O)c2ccco2)c2cc(C)ccc2C)cc1OC (stereo not drawn)	0.6	5.4	0.8	i	52.9*	1.0
O=C(/C=C/c1ccco1)c1cccc([N+](=O)[O-])c1	x	-12.3	27.4*	x	x	1.6
Cc1ccc(NC(=O)NC(=O)N(C(C)C)S(C)(=O)=O)nc1	-0.6	-1.8	-1.3	-0.4	-1.0	-0.2
COc1cc(CN2CCCCCC2)cc(OC)c1O	8.8	1.3	0.4	-0.1	47.8	-1.3
CCOC(=O)c1c(C)nc2ccccc2c1C	-0.6	6.4	0.8	-1.7	27.1	x
COc1ccc(/C=C/c2ccc3cccc(O)c3n2)c(OC)c1OC	0.2	18.8	33.3*	2.6	10.4	0.9
CCOC(=O)Nc1ccc2c(c1)C(=NNC(N)=S)c1ccccc1-2	x	-5.5	15.5	i	x	4.4
Cc1cc(=O)oc2c(N)c(O)ccc12	0.5	2.7	0.8	-0.2	8.4	11.6*
FC(F)(F)c1cnc(N2CCN(C(=S)NCc3ccccc3)CC2)c(Cl)c1	x	19.0	77.1*	-0.4	17.9	0.1
CC(C)(C)NC(=O)c1cccc(NC(=O)c2ccc3c(c2)C(=O)N(C(C)(C)C)C3=O)c1	-0.1	7.3	4.7	i	8.8	0.1
O=C(CC(=O)c1ccccc1O)c1cccc(F)c1	x	-3.3	1.0	-0.9	25.0	x
Cc1ccc(C2(O)CN(c3ccccc3)C3=[N+]2CCS3)cc1 (stereo not drawn)	0.9	13.6	1.4	-0.8	3.4	x
CNC(C(=O)c1ccccc1)C(OC)c1ccccc1 (stereo not drawn)	-1.5	3.7	0.0	1.4	13.6	x
O=C(NC1CCCC1)c1ccc(COc2ccccc2Br)o1	1.1	24.1	3.3	-1.1	-3.0	1.7
CCCNC(=O)c1nnsc1S(=O)(=O)c1ccc(Cl)cc1	x	6.2	119.5*	-0.2	3.1	0.1
O=C(O)C1CCC(CNCc2ccccc2Cl)CC1 (stereo not drawn)	x	-8.8	-0.3	-0.3	51.9*	1.0
CSc1ccc(/C=N/N2CCN(Cc3ccc(Cl)cc3)CC2)cc1	1.8	-8.7	-0.2	i	10.2	10.9*
CN(C)c1ccc(Cl)c(NC(N)=S)c1	0.3	-6.4	x	-0.4	x	27.3*
Cc1cccc2sc(NNC(=O)c3ccc(S(=O)(=O)N4CC(C)CC(C)C4)cc3)nc12 (stereo not drawn)	-2.8	16.9	285.3*	-0.1	3.9	1.8
Cc1ccc(NS(=O)(=O)c2ccc(C(=O)N3CCCC(C(F)(F)F)C3)cc2)cc1 (stereo not drawn)	0.6	0.5	50.7*	-0.8	x	-0.2
Cc1nc2ccccn2c1C(=O)/C=C/c1ccc(F)cc1	0.0	5.1	-0.1	-1.1	14.0	x
